High-throughput results (PubChem)
Pf Dd2 growth: inhibitors of Plasmodium falciparum Dd2 growth. hit rate 2.3% among 94,000. AID 1159554. activity change, % at 10 µM. P. falciparum Dd2 growth, SYBR Green, 72 h; active compounds read low; in the data active means activity change below about -80%; inconclusive means no clear call, values can overlap the other calls
C diff growth: C. difficile growth inhibition | Clostridium difficile clinical isolate growth, OD600, 24 h; active compounds read low | growth activity, negative = inhibition, % at 16 µg/mL (by protocol) | hit rate 0.25% among 86,000 | AID 1259249;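 active means mean growth activity at or below -80% and every replicate also at or below -80%; inconclusive means mean at or below -80% but some replicate above -80%; inactive means mean growth activity above -80%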
T cruzi growth-1: T. cruzi proliferation inhibition; T. cruzi beta-gal in NIH3T3, GalScreen luminescence, 90 h; hit rate 5.9% among 77,000; inhibition, % at 8.34 µM;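 active means mean inhibition above about 93%, with at least 55% of replicates each passing it, limit read from the data, passing the limit was not always enough; inconclusive means only one of those two conditions holds; inactive means neither condition holds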
T cruzi growth-2: blocks T. cruzi growth in NIH3T3 host cells. T. cruzi beta-gal in NIH3T3, GalScreen luminescence, 90 h. shares compounds with T cruzi growth-1. hit rate 72% among 5,600. inhibition, % at 8.35 µM;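 active means mean replicate inhibition above about 95% and at least 55% of replicates individually reaching it, limit read from the data; inconclusive means only one of the two criteria is met; inactive means neither criterion is met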
T cruzi growth-3: Trypanosoma cruzi proliferation inhibition; T. cruzi beta-gal in NIH3T3, GalScreen luminescence, 90 h; AID 651740; shares compounds with T cruzi growth-1; hit rate 21% among 5,600; inhibition, % at 2.09 µM;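 active means mean inhibition above about 95%, with at least 55% of replicates also reaching it, limit read from the data; inconclusive means meets just one of the two conditions; inactive means meets neither condition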
NIH3T3 tox: cytotoxicity in mouse NIH/3T3 fibroblasts | shares compounds with T cruzi growth-1 | NIH/3T3 viability, CellTiter-Glo ATP luminescence, 90 h | cytotoxicity (signal decrease), % at 8.35 µM | hit rate 14% among 5,600 | AID 651742;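 active means mean signal decrease across replicates above about 35% based on untreated-well scatter, with enough replicates individually passing, limit read from the data; inconclusive means no rule stated though some were filed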
NIH3T3 tox 2: NIH/3T3 (mouse) viability loss | AID 651744 | shares compounds with T cruzi growth-1 | hit rate 56% among 5,600 | NIH/3T3 viability, CellTiter-Glo ATP luminescence, 90 h | inhibition, % at 24.9 µM;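 active means mean loss of cell viability signal at or above a set limit, and enough replicates individually reaching it; inconclusive means meets only the mean limit or only the replicate share; inactive means meets neither condition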
Hits are given with their value. Only some compounds are listed: those with a hit (about 6.8% of all), similar ones and a draw of the others.

`Cc1ccc(S(=O)(=O)N(C)C[C@@H]2OCCCC[C@@H](C)Oc3ccc(NS(=O)(=O)c4cccs4)cc3C(=O)N([C@@H](C)CO)C[C@@H]2C)cc1` gave Pf Dd2 growth inactive, T cruzi growth-1 103.2, T cruzi growth-2 103.7, T cruzi growth-3 inactive, NIH3T3 tox inactive and NIH3T3 tox 2 inactive.
Screening C[C@@H](NC(=O)C[C@@H]1C[C@H]2c3cc(NS(C)(=O)=O)ccc3O[C@H]2[C@H](CO)O1)c1ccccc1 returned Pf Dd2 growth inactive and C diff growth inactive.
For CCN1[C@@H]2Cn3c(ccc(C4=CCCCC4)c3=O)[C@H]1[C@@H](C(=O)NCCc1ccncc1)[C@@H]2CO the results were Pf Dd2 growth inactive, C diff growth inactive, T cruzi growth-1 99, T cruzi growth-2 inactive, T cruzi growth-3 inactive, NIH3T3 tox inactive and NIH3T3 tox 2 inactive.
For C[C@@H]1CN([C@H](C)CO)C(=O)Cc2cc(NC(=O)C3CCCCC3)ccc2O[C@@H]1CN(C)Cc1ccc(C(=O)Nc2ccccc2N)cc1 the results were Pf Dd2 growth inactive and C diff growth inactive.
`CCCC#Cc1ccc2c(c1)O[C@@H](CN(C)C(=O)C1CCCCC1)[C@@H](C)CN([C@H](C)CO)S2(=O)=O` gave Pf Dd2 growth inactive, C diff growth inactive and T cruzi growth-1 inactive.
Screening Cc1noc(C)c1S(=O)(=O)Nc1ccc2c(c1)C(=O)N([C@@H](C)CO)C[C@H](C)[C@@H](CN(C)C(=O)Nc1ccc3c(c1)OCO3)OCCCC[C@@H](C)O2 returned Pf Dd2 growth inactive, C diff growth inactive and T cruzi growth-1 inactive.
Screening O=C(C[C@@H]1CC[C@H]2[C@@H](COC[C@H](O)CN2Cc2ccc(Cl)cc2)O1)Nc1nccs1 returned Pf Dd2 growth inactive, C diff growth inactive and T cruzi growth-1 inactive.
For CCCC#Cc1ccc([C@@H]2[C@H]3CN(Cc4cncnc4)CCCCN3[C@H]2CO)cc1 the results were Pf Dd2 growth inactive, C diff growth inactive and T cruzi growth-1 inactive.
`C[C@@H]1CN([C@@H](C)CO)S(=O)(=O)c2ccc(/C=C/c3ccccc3)cc2O[C@@H]1CN(C)Cc1ccc(C(=O)O)cc1` gave Pf Dd2 growth inactive, C diff growth inactive and T cruzi growth-1 inactive.
`C[C@H](O)C#Cc1ccc([C@H]2[C@@H](CO)N3CCCCN(S(=O)(=O)c4ccccc4)C[C@H]23)cc1` gave Pf Dd2 growth inactive, C diff growth inactive and T cruzi growth-1 inactive.
Screening O=C(C1CCCC1)N1CCCCN2[C@H](CO)[C@H](c3ccc(C#CC4CC4)cc3)[C@H]2C1 returned Pf Dd2 growth inactive, C diff growth inactive, T cruzi growth-1 113, T cruzi growth-2 104, T cruzi growth-3 inactive, NIH3T3 tox inactive and NIH3T3 tox 2 37.
C[C@H]1CN([C@@H](C)CO)C(=O)c2cc(C3=CCCCC3)cnc2O[C@@H]1CN(C)C(=O)c1cccc(F)c1 was read as Pf Dd2 growth inactive, C diff growth inactive, T cruzi growth-1 105, T cruzi growth-2 108, T cruzi growth-3 inactive, NIH3T3 tox inactive and NIH3T3 tox 2 53.
For O=C(C1CC1)N1CCCCN2[C@H](C1)[C@H](c1ccc(C#CC3CC3)cc1)[C@@H]2CO the results were Pf Dd2 growth inactive, C diff growth inactive and T cruzi growth-1 inactive.
For O=C(C[C@@H]1CC[C@@H]2[C@H](COC[C@H](O)CN2Cc2nccs2)O1)NCc1ccc(Oc2ccccc2)cc1 the results were Pf Dd2 growth inactive and C diff growth inactive.
Screening COc1ccc(-c2ccc([C@H]3[C@@H](CO)N4CCCCN(C(=O)NC(C)C)C[C@H]34)cc2)cc1 returned Pf Dd2 growth inactive, C diff growth inactive, T cruzi growth-1 104, T cruzi growth-2 110, T cruzi growth-3 inactive, NIH3T3 tox inactive and NIH3T3 tox 2 85.
`CCC(=O)N[C@H]1CC[C@@H](CCn2cc(-c3cccc(OC)c3)nn2)O[C@H]1CO` gave Pf Dd2 growth inactive, C diff growth inactive and T cruzi growth-1 inactive.
O=C(Nc1ccccc1F)N1CCCCN2[C@@H](CO)[C@H](c3ccc(C#Cc4ccccc4)cc3)[C@@H]2C1 was read as Pf Dd2 growth inactive, C diff growth inactive, T cruzi growth-1 95, T cruzi growth-2 inconclusive, T cruzi growth-3 115, NIH3T3 tox 119 and NIH3T3 tox 2 104.
`Cc1ccc(S(=O)(=O)N(C)C[C@@H]2OCCCC[C@@H](C)Oc3ccc(NS(=O)(=O)c4cccs4)cc3C(=O)N([C@@H](C)CO)C[C@H]2C)cc1` gave Pf Dd2 growth inactive and T cruzi growth-1 inactive.
For CC(C)C#Cc1ccc2c(c1)O[C@@H](CN(C)C(=O)c1ccccc1)[C@H](C)CN([C@@H](C)CO)S2(=O)=O the results were Pf Dd2 growth inactive, C diff growth inactive and T cruzi growth-1 inactive.
C[C@@H]1CCCCO[C@H](CN(C)C(=O)Nc2cccc3ccccc23)[C@@H](C)CN([C@@H](C)CO)C(=O)c2cc(NC(=O)Cc3ccccc3)ccc2O1 was read as Pf Dd2 growth inactive, C diff growth inactive and T cruzi growth-1 inactive.
Screening C[C@H](CO)N1C[C@H](C)[C@H](CN(C)Cc2ccncc2)Oc2cc(-c3cccnc3)ccc2S1(=O)=O returned Pf Dd2 growth inactive, C diff growth inactive and T cruzi growth-1 inactive.
Screening O=C(Nc1ccc(Cl)c(Cl)c1)N[C@@H]1CC[C@@H](CCn2cc(C3CCCC3)nn2)O[C@H]1CO returned Pf Dd2 growth inactive and C diff growth inactive.
Screening Cc1noc(C)c1S(=O)(=O)Nc1ccc2c(c1)CC(=O)N([C@@H](C)CO)C[C@@H](C)[C@H](CN(C)Cc1ccc3c(c1)OCO3)O2 returned Pf Dd2 growth inactive and C diff growth inactive.
`C[C@H](CO)N1C[C@H](C)[C@@H](CN(C)C(=O)Nc2cccc3ccccc23)Oc2c(NC(=O)Nc3ccc(C(F)(F)F)cc3)cccc2C1=O` gave Pf Dd2 growth inactive, C diff growth inactive, T cruzi growth-1 97.1, T cruzi growth-2 104.0, T cruzi growth-3 inactive, NIH3T3 tox inactive and NIH3T3 tox 2 103.2.
`COc1ccc(-c2cnc3c(c2)C(=O)N([C@H](C)CO)C[C@H](C)[C@H](CN(C)Cc2ccc4c(c2)OCO4)O3)cc1` gave Pf Dd2 growth inactive, C diff growth inactive and T cruzi growth-1 inactive.
Screening C[C@@H]1CN([C@@H](C)CO)S(=O)(=O)c2ccc(C#Cc3ccccc3F)cc2O[C@@H]1CN(C)C(=O)Cc1cccnc1 returned Pf Dd2 growth inactive, C diff growth inactive, T cruzi growth-1 inconclusive, T cruzi growth-2 101.9, T cruzi growth-3 inactive, NIH3T3 tox inactive and NIH3T3 tox 2 69.7.
`COc1ccc(C#Cc2ccc([C@@H]3[C@H](CO)N4CCCCN(Cc5ccncc5)C[C@@H]34)cc2)cc1` gave Pf Dd2 growth inactive, C diff growth inactive and T cruzi growth-1 inactive.
Screening C[C@@H]1CCCCO[C@H](CN(C)Cc2ccc3c(c2)OCO3)[C@H](C)CN([C@@H](C)CO)C(=O)c2cc(NS(=O)(=O)c3ccc(F)cc3)ccc2O1 returned Pf Dd2 growth inactive and T cruzi growth-1 inactive.
CN1C(=O)c2cc(NC(=O)c3cccc(C(F)(F)F)c3)ccc2OC[C@@H]2O[C@@H](CC(=O)NCCN3CCCC3)CC[C@H]21 was read as Pf Dd2 growth inactive, C diff growth inactive and T cruzi growth-1 inactive.
